Assay results reported in the supplement of paper PMC6331611.
Several values for one entry are separate records, joined by “and”; a condition that tells them apart may be missing. Equal values may be shown once. ± gives the standard deviation of the averaged measurements. Over roughly 1,600 compounds, “normalized intracellular growth (luminescence, IQM-normalized) in RAW264.7 macrophages” has its median near 1; the lowest 2% begin near 0.43. The entries come from a sample that favours the lowest values as a whole.

Tested on: Salmonella enterica serovar Typhimurium SL1344
Experiment: normalized intracellular growth (luminescence, IQM-normalized) in RAW264.7 macrophages (fraction of plate interquartile mean); higher = more bacterial growth (less inhibition)
Details: 10 µM

Row | SMILES | normalized intracellular growth (time point: T3 (3 h)) | normalized intracellular growth (time point: Tfinal (~6 h))
1 | O=C(O)C1=C(CSc2nnnn2CS(=O)(=O)O)CS[C@@H]2[C@H](NC(=O)[C@H](O)c3ccccc3)C(=O)N12 | 0.979 ± 0.034 | 0.824 ± 0.19
2 | CO/N=C(\C(=O)N[C@@H]1C(=O)N2C(C(=O)O)=C(CSC(=O)c3ccco3)CS[C@H]12)c1csc(N)n1 | 1 ± 0.029 | 0.0233 ± 0.0029
3 | CC[C@H]1OC(=O)[C@H](C)[C@@H](O[C@H]2C[C@@](C)(OC)[C@@H](O)[C@H](C)O2)[C@H](C)[C@@H](O[C@@H]2O[C@H](C)C[C@H](N(C)C)[C@H]2O)[C@](C)(O)C[C@@H](C)C(=O)[C@H](C)[C@@H](O)[C@]1(C)O | 0.964 and 0.725 | 0.913 and 0.963
4 | CC=CC1=C(C(=O)O)N2C(=O)[C@@H](NC(=O)[C@H](N)c3ccc(O)cc3)[C@H]2SC1 | 1.06 ± 0.039 | 0.738 ± 0.11
5 | C[N+](C)(C)CC(O)CC(=O)[O-] (configuration not stated) | 0.978 ± 0.032 | 0.91 ± 0.16
6 | CC(=O)OC1CC2CCC1(C)C2(C)C (configuration not stated) | 1.011 ± 0.01 | 1.14 ± 0.018
7 | CO/N=C(\C(=O)N[C@@H]1C(=O)N2C(C(=O)O)=C(C[N+]3(C)CCCC3)CS[C@H]12)c1csc(N)n1 | 1.01 ± 0.054 | 0.0358 ± 0.0021
8 | COc1c2occc2cc2ccc(=O)oc12 | 1.15 ± 0.034 | 1.36 ± 0.076
9 | CC[C@H]1OC(=O)[C@H](C)[C@@H](O[C@H]2C[C@@](C)(OC)[C@@H](O)[C@H](C)O2)[C@H](C)[C@@H](O[C@@H]2O[C@H](C)C[C@H](N(C)C)[C@H]2O)[C@](C)(O)C[C@@H](C)/C(=N\OCOCCOC)[C@H](C)[C@@H](O)[C@]1(C)O | 1.06 ± 0.03 | 0.825 ± 0.42
10 | O=C(O)/C=C/C(=O)O | 1.14 ± 0.1 | 1.03 ± 0.16
11 | Cn1nnnc1SCC1=C(C(=O)O)N2C(=O)[C@@H](NC(=O)[C@H](OC=O)c3ccccc3)[C@H]2SC1 | 0.866 ± 0.094 | 0.979 ± 0.024
12 | CC/C=C\C/C=C\C/C=C\C/C=C\C/C=C\C/C=C\CCC(=O)O | 0.977 ± 0.069 | 1.02 ± 0.09
13 | Cn1nnnc1SCC1=C(C(=O)O)N2C(=O)[C@@H](NC(=O)[C@H](O)c3ccccc3)[C@H]2SC1 | 1.08 ± 0.041 | 1.02 ± 0.17
14 | C[C@]12C=CC(=O)C=C1CC[C@@H]1[C@@H]2[C@@H](O)C[C@@]2(C)[C@H]1CC[C@]2(O)C(=O)COP(=O)(O)O | 0.954 ± 0.029 | 1.16 ± 0.24
15 | C[C@H]1C[C@@H]2[C@H]([C@@H](O)C[C@@]3(C)[C@H]2CC[C@]3(O)C(=O)CO)[C@@]2(C)C=CC(=O)C=C12 | 1.07 ± 0.02 | 0.417 ± 0.054
16 | CCN[C@@H]1C[C@H](N)[C@@H](O[C@H]2OC(CN)=CC[C@H]2N)[C@H](O)[C@H]1O[C@H]1OC[C@](C)(O)[C@H](NC)[C@H]1O | 0.986 ± 0.033 | 0.632 ± 0.25
17 | CC(=O)OCC1=C(C(=O)O)N2C(=O)[C@@H](NC(=O)Cc3cccs3)[C@H]2SC1 | 0.979 ± 0.037 | 1.01 ± 0.027
18 | CCC(=O)O[C@H]1[C@H](O[C@@H]2[C@@H](C)[C@H](O[C@H]3C[C@@](C)(OC)[C@@H](O)[C@H](C)O3)[C@@H](C)C(=O)O[C@H](CC)[C@@](C)(O)[C@H](O)[C@@H](C)C(=O)[C@H](C)C[C@@]2(C)O)O[C@H](C)C[C@@H]1N(C)C | 0.792 ± 0.092 | 0.901 ± 0.065
19 | COc1cc2c3cc1Oc1cc(ccc1O)C[C@@H]1c4c(cc(OC)c(O)c4Oc4ccc(cc4)C[C@@H]3N(C)CC2)CC[N+]1(C)C | 0.937 ± 0.083 | 0.976 ± 0.16
20 | C#C[C@]1(OC(C)=O)CC[C@H]2[C@@H]3CCC4=CC(=O)CC[C@@H]4[C@H]3CC[C@@]21C | 1.03 ± 0.046 | 0.972 ± 0.043
21 | CC(=O)OCC(=O)[C@@]1(O)CC[C@H]2[C@@H]3CCC4=CC(=O)C=C[C@]4(C)[C@H]3[C@@H](O)C[C@@]21C | 0.822 ± 0.19 | 0.823 ± 0.06
